A selection: hits, their analogues and other compounds. The true share with any hit is near 8.7%.
Pf growth 48h = P. falciparum growth inhibition at 48 hours (one generation). P. falciparum luciferase growth in erythrocytes, 48 h. Potency, µM (top dose mostly 28.7 µM), without a hit: at the top dose activity change, negative = inhibition, hits mostly inhibitors. actives 5.9% (n = 310,000). AID 504832
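Parasite viability was followed by luminescence of a genomically integrated firefly luciferase. Cultures held 0.1% parasitemia at 2% hematocrit (final), incubated under 5% CO2 at 37 C.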
AMA1-RON2 inh = AMA1-RON2 (P. falciparum) interaction inhibition. Potency, µM (highest dose often 58.2 µM), inactives show at the top dose activity change, negative = inhibition, hits mostly inhibitors. AlphaScreen AMA1-biotinylated RON2 peptide binding. actives 0.2% (n = 360,000). AID 720542;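 note: 0% = vehicle wells and -100% = peptide control; nearly all actives have a fitted effect of over 45% in size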
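AMA1 (3D7) with his tag at 25 nM final met compounds first, then biotinylated RON2 peptide at 25 nM; detection used donor plus acceptor beads, 10 µg/mL apiece, read by AlphaScreen after 30 min at room temperature.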
VACV mCherry inh = inhibitors of vaccinia virus infection (mCherry reporter signal); Vaccinia virus mCherry reporter infection, fluorescence; Potency, µM (doses to about 36.5 µM), for inactives: at the top dose activity change, negative = inhibition, actives largely listed as inhibitors; actives 0.63% (n = 310,000); AID 720579; calls by dose curve; tested in A549 cells; note: nearly all actives have a fitted effect of over 35% in size
Pf growth 96h = P. falciparum growth inhibition at 96 hour, primary screen for plastid delayed-death inhibitors; P. falciparum luciferase reporter growth, 96 h; Potency, µM (doses to about 28.7 µM), for inactives: top-dose activity change, negative = inhibition, usual class: inhibitors; actives 6.9% (n = 320,000); AID 504834
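Two-generation exposure (96 h) targets delayed-death phenotype. Reporter parasites carrying integrated firefly luciferase, in red cells at 2% hematocrit and 0.05% parasitemia final, kept at 37 C, 5% CO2; luminescence loss indicates inhibition.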
Vaccinia Venus = vaccinia inhibition (Venus reporter); Potency, µM (top dose mostly 36.5 µM), inactives show at the highest dose activity change, negative = inhibition, actives largely listed as inhibitors; actives 0.46% (n = 330,000); Vaccinia virus Venus reporter expression, fluorescence; calls by dose curve; tested in A549 cells; note: nearly all actives have a fitted effect of over 30% in size
The depositor's hits bear a star; i = inactive; ? = inconclusive; nt = no result shown; [ ] = remark or other dose. Unless noted, calls come from the whole dose curve; as a rule, active = well fitted curve in the direction sought with a large enough effect; inconclusive = small, poorly fitted or top-dose-only effect, or another doubt; inactive = no such curve, though single readings can be large; an effect the other way counts as inactive or inconclusive. Unless noted, % is set by controls: 0 for no effect and ±100 for the full control effect; potency is the fitted concentration of half-maximal effect.

SMILES	Pf growth 48h	AMA1-RON2 inh	VACV mCherry inh	Pf growth 96h	Vaccinia Venus
Cc1ccc(/C=C/C(=O)c2ccccc(=O)c2O)cc1C	8.3µM*	62%	?	9.3µM*	-23%
CCOC(=O)N1CCN(C(=O)CCCn2nc(C)c3sc4ccccc4c3c2=O)CC1	5.2µM*	-1%	-7%	14%	0%
COc1ccc(-c2noc(CNC(=O)c3ccccc3Br)n2)cc1	nt	nt	-8%	nt	-7%
Cc1onc(-c2ccccc2)c1C(=O)OCC(=O)N(CC(C)C)c1c(N)n(Cc2ccccc2)c(=O)[nH]c1=O	13µM*	3%	-19%	?	-13%
O=C(CSCc1nc2ccccc2[nH]1)Nc1ccc2ccccc2c1	1%	-3%	nt	?	nt
O=C(C1CCN(c2nnc(N3CCCC3=O)s2)CC1)N1CCN(Cc2ccc3c(c2)OCO3)CC1	?	-5%	nt	?	-19%
N#Cc1ccc(OCc2nnc(SCC(=O)N3CCCc4ccccc43)n2-c2ccccc2)cc1	15µM*	-11%	nt	3.3µM*	nt
Cc1cccc(NC(=O)C2CCCN(S(=O)(=O)c3c(C)nn(C)c3C)C2)n1 (stereo not given)	-11%	5%	7%	12µM*	-4%
O=C1c2cccc(Sc3ccccc3)c2C(=O)c2c(Sc3ccccc3)cccc21	13µM*	?	-11%[7.34 µM]	?	-8%[7.34 µM]
CC(/C=N/NC(=O)c1cc(-c2cccnc2)nc2c1c(C)nn2-c1ccccc1)=C\c1ccccc1	?	4%	0%	2.9µM*	-12%
c1ccc(Nc2nc(Nc3ccccc3)nc(N3CCNCC3)n2)cc1	?	-3%	?	9.3µM*	-32%
CC(C)c1ccc(NC(=O)Nc2nc(C(N)c3ccccc3)cs2)cc1 (stereo not given)	nt	65%	-27%	nt	?
CC(C)OC(=O)c1cc(-c2ccc(C=O)o2)ccc1Cl	31%	7%[11.6 µM]	-12%	15µM*	-8%
O=C(Nc1cccnc1)c1ccc(Cl)c(S(=O)(=O)N2CCOCC2)c1	-26%	24%	-8%	-23%	4%
COc1ccc(S(=O)(=O)NCc2nc3nc(C)cc(C)n3n2)cc1OC	13%	0%	-1%	5.2µM*	-7%
CCN1/C(=C\C=C\C2=[N+](CC)c3ccccc3C2(C)C)C(C)(C)c2ccccc21	nt	14µM*	nt	0.15µM*	nt
COc1ccc(CN2CCOc3ccc(CN4CCC(Oc5cccnc5)CC4)cc3C2)cc1	nt	nt	-12%	nt	-25%
COc1ccc([C@H]2CC(=O)C=C(c3ccccc3Oc3ccccc3)C2)cc1	10µM*	-8%	-8%	?	-18%
COc1ccc(NC(=O)CN2CCN(c3ccccc3C)CC2)cc1	-10%	-7%	?	?	-16%
C/C=C/C(=O)NCCc1ccc(OC)c(OC)c1	18%	2%	-2%	3%	-7%
COc1ccc(CNc2ncnc3cc(OC)c(OC)cc23)cc1OC	?	4%	?	?	-28%
CSCc1cc(N(C)C)nc(SCc2ccc(Cl)c(Cl)c2)n1	10µM*	3%	-23%	?	0%
CCOc1ccc(CCNc2nc3ccccc3n3c(C)nnc23)cc1OCC	5.2µM*	14%	-11%	16%	-8%
CCN(CC)c1ccc(NC(=O)CN(C)Cc2cccs2)cc1	?	13µM*	?	0%	-13%
Cc1cccc2sc(N(CCN(C)C)C(=O)c3ccc4c(c3)OCCO4)nc12	nt	nt	-2%[7.34 µM]	nt	-5%[7.34 µM]
SMILES	Pf growth 48h	AMA1-RON2 inh	VACV mCherry inh	Pf growth 96h	Vaccinia Venus
Cc1cccc(OCCCC(=O)NC(C)c2ccccc2)c1 (stereo not given)	nt	14%	-1%	?	-7%
COc1ccccc1C(=O)N1CCOc2ccc(CN3CCN(Cc4ccccn4)CC3)cc2C1	nt	nt	-11%	nt	3%
O=c1cc(/C=C/c2cccs2)[nH]c2ccccc12	9.3µM*	-7%	nt	nt	nt
Cc1cccc(N2CCN(C(=S)Nc3ccc4nc(N5CCN(C)CC5)cc(C)c4c3)CC2C)c1 (stereo not given)	?	-4%	nt	9.3µM*	nt
CCOC(=O)c1c(NC(=O)CSc2nc(-c3ccc(OC)cc3)cc(C(F)(F)F)n2)sc(C)c1C	nt	nt	-2%	nt	9%
CC(C)Oc1ccc(Cn2c(-c3ccco3)n[nH]c2=S)cc1	-16%	48%	28µM*	?	?
COC(=O)C(Cc1c[nH]c2ccccc12)NC(=O)COc1cccc(C)c1 (stereo not given)	nt	nt	-8%	nt	0%
O=C(CC1C(=O)N(c2ccccc2)C(=O)N1Cc1ccco1)Nc1ccccc1 (stereo not given)	13%	-17%	-1%	15µM*	-7%
Cn1c(SCCCC(=O)c2ccccc2)nnc1-c1ccncc1	-17%	-3%	nt	-1%	nt
Cc1cccc2cc(CN(C(=O)c3ccc(C(F)(F)F)cc3)C3CC3)c(N3CCC(O)CC3)nc12	nt	nt	-12%	nt	1%
COc1ccc(C(=O)Nc2nc3c(s2)Cc2cc(OC)ccc2-3)cc1	5.9µM*	-23%	-14%	?	-10%
Cc1ccc(C)c(NC(=O)C(=O)NCCc2c[nH]c3ccccc23)c1	-21%	0%	?	47%	0%
O=C(NC1CCCC1)C(c1ccc(F)cc1)N(C(=O)Cc1cccs1)c1ccc2c(c1)OCCO2 (stereo not given)	8%	-2%	-14%	11%	-8%
CC1(C)CC(=O)c2c(oc3cc(O)c(O)cc23)C1	nt	1.6µM*	nt	58%	nt
C=C(C)Cn1cnc2c(oc3nc4c(cc32)CCCC4)c1=O	140%	2%	nt	12µM*	nt
CN(C)C(CNC(=O)CCc1nc2cc(Cl)ccc2n(Cc2ccccc2)c1=O)c1ccccc1 (stereo not given)	9.3µM*	0%	-21%	10µM*	?
Cc1ccc2oc(-c3ccc(C)c(NC(=O)COc4ccc(Cl)cc4)c3)nc2c1	nt	nt	i	nt	-8%
Cc1ccc(C(=O)N2c3ccccc3CC2C)o1 (stereo not given)	85%	-28%	-19%	3.7µM*	-20%
COc1cccc(-c2cc(C(=O)Nc3c(C)nn(Cc4ccccc4C)c3C)no2)c1	5.2µM*	-4%	nt	25%	nt
CCOC(=O)C1CCCN(C(=O)c2cccc(S(=O)(=O)N3CCCC3)c2)C1 (stereo not given)	?	61%	nt	?	nt
Cc1c(C(=O)Nc2cccc(Cl)c2)oc2ccc(S(=O)(=O)N(C)C3CCCCC3)cc12	nt	nt	-19%	nt	-16%
COc1ccc(CNC(=S)Nc2ccccc2Cl)cc1	19%	0%	nt	-9%	nt

Compound activity (PubChem BioAssay)
